Compound activity (PubChem BioAssay)
Most compounds without a hit are left out; they make up all but 2% or so of the library.
JMJD2E inh – JMJD2E (human) inhibition; B2RXH2; JMJD2E catalytic domain, FDH-coupled NADH fluorescence (FDH is formaldehyde dehydrogenase); Potency, µM (highest dose often 57.1 µM), inactives show at the top dose activity change, negative = inhibition, usual class: inhibitors; 230,000 tested, 1.6% active; AID 2147; active = well fitted inhibition curve with a large enough effect, not every such curve was filed as active; inconclusive = small, poorly fitted or top-dose-only effect, or another doubt; inactive = no such curve, though single readings can be large or run the other way;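 also: potency is read from the fitted curve at half-maximal effect; 0% = wells with enzyme and -100% = buffer wells without enzyme; nearly all actives have a fitted effect of over 50% in size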
KCNH2 3.1 block – KCNH2 3.1 (human) potassium channel inhibition; U2OS KCNH2 3.1, thallium flux FluxOr; active compounds read low; activity change, % (tested at about 1.8 µM); 340,000 tested, 0.95% active; AID 720553;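 active = maximum activity change below -70%; inconclusive = maximum activity change from -70% to -50%; inactive = maximum activity change above -50%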;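 also: thallium influx rate constant from kinetic fluorescence after stimulation buffer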
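Normalized rate constant (relative to positive and negative DMSO controls) derived from a 2 min kinetic fluorescence read after stimulation; U2OS cells expressing the 3.1 isoform via virus at 1.77 x 10^8 /mL.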
Six1-Eya2 blk – blocks human Six1 binding to Eya2; AlphaScreen GST-Six1/His-Eya2 binding, biochemical; active compounds read low; 360,000 tested, 0.56% active; activity change, % (test concentration not listed); AID 651725
Target sequence (O00167 whole entry, looked up): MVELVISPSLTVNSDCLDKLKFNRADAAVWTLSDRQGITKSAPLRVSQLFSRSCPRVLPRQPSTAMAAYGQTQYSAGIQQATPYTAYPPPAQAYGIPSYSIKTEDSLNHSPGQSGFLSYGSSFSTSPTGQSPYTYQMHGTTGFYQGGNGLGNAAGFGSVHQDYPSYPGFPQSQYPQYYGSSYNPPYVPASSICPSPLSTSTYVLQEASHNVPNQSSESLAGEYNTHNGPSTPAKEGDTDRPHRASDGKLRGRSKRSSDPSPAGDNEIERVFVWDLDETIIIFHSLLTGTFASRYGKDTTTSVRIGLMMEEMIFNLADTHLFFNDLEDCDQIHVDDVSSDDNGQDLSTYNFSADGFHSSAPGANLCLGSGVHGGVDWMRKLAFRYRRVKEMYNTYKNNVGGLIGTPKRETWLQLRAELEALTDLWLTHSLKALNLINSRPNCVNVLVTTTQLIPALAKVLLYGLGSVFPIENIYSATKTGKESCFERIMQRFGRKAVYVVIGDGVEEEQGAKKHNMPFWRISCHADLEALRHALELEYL
Target sequence (Q15475 whole entry, looked up): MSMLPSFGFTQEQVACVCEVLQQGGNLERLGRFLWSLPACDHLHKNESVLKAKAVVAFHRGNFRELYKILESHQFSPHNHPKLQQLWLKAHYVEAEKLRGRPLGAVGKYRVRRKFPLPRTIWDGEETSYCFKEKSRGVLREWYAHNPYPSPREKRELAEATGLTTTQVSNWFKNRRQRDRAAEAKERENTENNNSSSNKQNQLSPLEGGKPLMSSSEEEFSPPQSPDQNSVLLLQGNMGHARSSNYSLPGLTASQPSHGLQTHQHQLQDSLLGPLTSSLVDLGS
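AlphaScreen luminescence read after one hour at 37 °C in darkness. Pin-transferred compounds met GST-Six1 and His-Eya2 protein (5X stock 250 nM/500 nM) plus glutathione donor and Ni-chelate acceptor beads (5X, 50 ug/mL).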
KCNH2 WT inh – KCNH2 (human, wildtype) channel inhibition. Q12809. U2OS, BacMam KCNH2, thallium flux FluxOr; active compounds read low. activity change, % at 1.84 µM. 340,000 tested, 0.37% active. AID 720551;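 active = maximum activity change below -70%; inconclusive = maximum activity change between -70% and -50%; inactive = maximum activity change above -50%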
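U2OS cells were transduced with wild-type KCNH2 virus (2.03 x 10^8 / mL) for 4 h at room temperature, then cultured overnight at 37 C. Thallium flux was read with FluxOr dye. Rate constants were normalized to DMSO controls.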
CtBP-E1A inh – CtBP/E1A binding inhibition. AlphaScreen GST-E1A/His-CtBP binding, 1536-well; active compounds read low. activity change, % (test concentration not listed). 340,000 tested, 0.49% active
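GST-E1A and His-tagged CtBP (125 nM each as 5X stock) were preincubated with pin-transferred compound for 2 h at 37 °C in the dark, then glutathione donor and nickel acceptor beads were added for 1 h before AlphaScreen reading.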
The depositor's hits bear a star; ? = inconclusive; nt = no result shown. Rule as the data show it, unless noted: active = activity change below about -65%; inconclusive = mostly about -30% to -63%; inactive = weaker than that. Unless noted, % is scaled to controls: 0 for no effect and ±100 for the full control effect.

SMILES	JMJD2E inh	KCNH2 3.1 block	Six1-Eya2 blk	KCNH2 WT inh	CtBP-E1A inh
CSC12CCCN(CCC(C(C)(C)C)C1)C2=O (stereo not given)	nt	nt	5	nt	-18
CC(C)(C)c1ccc2c(c1)N(CC(=O)N1CCOCC1)C(=O)CO2	nt	5	0	6	1
Cc1ccc(-c2csc(N3CCN(CCCn4c(-c5ccncc5)nc5ccccc54)CC3)n2)cc1	nt	-25	-28	-7	-21
O=C(Nc1ccccc1C(=O)O)c1ccc(NC(=O)C2CCCCC2)cc1	nt	nt	-83*	-3	-77*
Cc1csc(N=Nc2ccc(N(C)C)cc2)[n+]1[O-]	nt	3	-77*	-6	?
CC/C=C/C(=O)N1CC2(CC(c3cccc(NC(=O)COc4ccc(Cl)cc4)c3)=NO2)C[C@H]1C(N)=O (stereo not given in full)	-16%	-71*	-1	-42	0
O=C(NNc1nc(=O)c2cccnc2s1)c1ccccc1O	14µM*	-8	?	0	-15
CCOC(=O)C1(Cc2ccccc2)CCN(Cc2cccc(OC)c2O)CC1	3%	-18	-1	29	8
COc1ccc(NC(=S)N(CCC(C)C)C2CCN(C(C)C)CC2)cc1Cl	nt	-2	1	-8	-9
Cn1c(-c2sccc2OCc2ccc(Cl)cc2Cl)n[nH]c1=S	?	21	-5	-1	nt
O=C(Cc1n[nH]c(=O)[nH]c1=O)N/N=C/c1ccccc1O	14µM*	5	?	1	7
O=C1c2cccnc2-c2ncccc21	0%	7	-8	2	-5
COc1ccc(OC)c(CC(NC(C)=O)C(=O)NC2CCN(S(=O)(=O)c3ccc(NC(C)=O)cc3)CC2)c1 (stereo not given)	nt	-6	2	-1	4
CCCCc1ccc(NC(=O)N[C@H](C(=O)O)C(C)CC)cc1 (stereo not given in full)	7%	2	-14	-2	1
Nc1c(S(=O)(=O)c2cccs2)c2nc3ccccc3nc2n1/N=C/c1cccc(O)c1	?	-4	-87*	3	-92*
COc1cccc(C(=O)NC2CC3CCCC(C2)N3Cc2ccc(F)cc2)c1 (stereo not given)	nt	-25	-3	30	0
O=C(COc1ccccc1[N+](=O)[O-])Nc1ccc2oc(=O)ccc2c1	nt	9	-5	0	3
O=C(Nc1ccc(C(=O)N2CCN(c3ccncc3)CC2)cc1)c1ccc(Br)o1	nt	nt	-4	nt	7
CN(C)c1ccc2cc(S(=O)(=O)O)cc(O)c2c1	nt	28	-73*	5	?
Oc1ccc(N=Nc2ccc3c(c2)OCCO3)c2ncccc12	-24%	-7	-76*	-4	nt
C[C@@H]([C@H](O)c1ccc(O)cc1)N1CCC(Cc2ccccc2)CC1	-24%	nt	nt	nt	nt
CC(=O)NC(c1cccc([N+](=O)[O-])c1)c1ccc2cccnc2c1O (stereo not given)	nt	-1	-69*	16	-92*
CN(CCO)CC(O)CN(c1ccccc1)c1ccccc1 (stereo not given)	?	7	-1	2	nt
O=Cc1cc(Cl)ccc1OCCN1CCC(Cc2ccccc2)CC1	nt	-105*	-17	?	-27
CCN(CC)CCCNc1nc2ccccc2c2[nH]c3ccc(OC)cc3c12	nt	nt	?	-23	-75*
SMILES	JMJD2E inh	KCNH2 3.1 block	Six1-Eya2 blk	KCNH2 WT inh	CtBP-E1A inh
COC(=O)c1ccc(/C=C2\CCn3c2nc2cc(C(=O)O)ccc2c3=O)cc1	nt	8	-66*	-4	?
COc1ccc(/C=N/Nc2nc(-c3cccnc3)nc3ccccc23)cc1OC	?	1	8	4	0
COc1ccc(C(=O)Nc2ccc3c(c2)OCO3)cc1S(=O)(=O)N1CCOCC1	nt	7	?	7	-11
NC(=S)NN=Cc1nccc2c(C(F)(F)F)cccc12	nt	15	-75*	0	-72*
O=C(N/N=C/c1cccc([N+](=O)[O-])c1)C1COc2ccccc2O1 (stereo not given)	-4%	-7	18	-4	nt
Cc1ccc(S(=O)(=O)Nc2cccc3cccnc23)cc1	18%	1	-71*	28	?
COc1ccc(C2CC(c3ccc(Br)cc3)=NN2C(=O)CN2CCCC2)cc1 (stereo not given)	-20%	-83*	-4	27	-20
Nc1nc(=S)c2[nH]c(=S)[nH]c2[nH]1	nt	-6	-9	-2	-1
O=S(=O)(Nc1ccccc1O)c1ccc(-c2ccccc2)cc1	-2%	-23	1	nt	nt
Cc1[nH]c2ccc(C(=O)N3CCN(c4ccccc4Cl)CC3)cc2c1C	nt	-30	-7	-78*	-18
Fc1ccc(-c2nn3c(C4COc5ccccc5O4)nnc3s2)cc1 (stereo not given)	-5%	-8	4	9	-2
Cc1ccc(N2CCOCC2)c2c1C(=O)c1ccccc1C2=O	-8%	8	-76*	2	?
Fc1ccc(Cn2nnc(-c3ccc(Cl)cc3)n2)cc1	nt	3	6	-9	17
O=C(O)c1cc(O)c2c(c1)[C@@H]([C@H]1c3cc(C(=O)O)cc(O)c3C(=O)c3c(O[C@@H]4O[C@H](CO)[C@@H](O)[C@H](O)[C@H]4O)cccc31)c1cccc(OC3O[C@H](CO)[C@@H](O)[C@H](O)[C@H]3O)c1C2=O (stereo not given in full)	nt	4	-82*	-3	-29
COc1ccc(/C=C/C(=O)c2ccc(OC)cc2OC)cc1	-16%	3	3	1	-3
CCn1c(=O)cc(SCC(=O)NCc2ccccn2)c2ccccc21	?	-184*	-18	4	-19
O=C1C(=Cc2cn(-c3ccccc3)nc2-c2ccc(OCc3ccccc3F)cc2)SC(=S)N1CCS(=O)(=O)O	nt	nt	-70*	nt	-15
OCCN1CCN(c2nc(-c3ccccc3)c3cc(Br)ccc3n2)CC1	nt	-71*	2	-30	-2
CN(C)c1ccc(/C=C2\CCC/C(=C\c3ccccc3)C2=O)cc1	-8%	2	-12	-2	-10
CCC(C(=O)Nc1ccc(C(=O)Nc2ccccc2C(=O)O)cc1)c1ccccc1 (stereo not given)	nt	-21	?	4	-81*
O=C(O)c1cccc(NS(=O)(=O)c2ccc(Cl)c(C(=O)Nc3cccc([N+](=O)[O-])c3)c2)c1	nt	-2	-25	-5	-1
O=C(c1ccccc1F)N1CCN(c2ccc([N+](=O)[O-])c3cccnc23)CC1	0%	-3	-4	-243*	-9
NCCCn1c(C(=O)c2cc(Cl)c(N)c(Cl)c2)c2ccc(C(F)(F)F)cc2[n+]1[O-]	nt	-125*	-15	10	-18
COc1ccc(OC)c(CN2CCC(CO)(CCOc3ccccc3)CC2)c1	2%	-75*	-4	69	1
Cc1cccc(N(CC(=O)N2CCN(c3ccccc3F)CC2)S(C)(=O)=O)c1	-2%	-85*	-9	-2	-5
Cc1ccc(N2C(=O)NC(NS(=O)(=O)c3ccc(C)cc3)(C(F)(F)F)C2=O)cc1 (stereo not given)	nt	9	0	16	0
Cc1coc2c(C)c3oc(=O)c(CCC(=O)N[C@@H](C)C(=O)N[C@@H](Cc4ccccc4)C(=O)O)c(C)c3cc12	nt	3	-69*	-4	-80*
